# Unmarked numbers belong to inactive results. No rule for the calls is given here.
# System: Imidazoline I2
# Experiment: selectivity profiling over binding targets, CYP450 – biochemical, Ricerca HitProfilingScreen, selectivity assay for S1P3 agonist project, profiling panel (AID 540351)
# Settings: Ricerca receptor/enzyme binding panel plus CYP450, Central, at 30 µM, active compounds read high
compound,measurement,value
O=C(c1cc(C2CC2)on1)N(C1CCCCC1)C1CCCCC1,inhibition,23%

# Source: PubChem BioAssay AID540351 (The Scripps Research Institute Molecular Screening Center, 2011)
